Inconclusive results are not listed. Calls of active or inactive are those of the source. Calls follow the shape of the dose curve; as a rule, active = well fitted inhibition curve with a large enough effect; inconclusive = small, poorly fitted or top-dose-only effect; inactive = flat fitted curve, though single readings scatter.

This note sets out measurements from PubChem BioAssay AID588324 (National Center for Advancing Translational Sciences (NCATS), 2011).

The test system of the experiment is Trypanosoma cruzi 6-phosphofructokinase. The experiment can be described thus: Confirmatory Assay to Find Inhibitors of T. brucei phosphofructokinase: Counter Screen against T cruzi PFK. The settings on record: ADP-Glo luminescence, 45 min; series mostly up to 57.5 µM. From the text: Various species of the protozoan family Trypanosomatidae are responsible for a range of serious human diseases in tropical and subtropical areas of the world. […] Many of the disorders caused by trypanosomatids are fatal if left untreated, but most currently used drugs are inefficient and toxic. […] Oxidative metabolism involving the mitochondrial tricarboxylic acid cycle and oxidative phosphorylation are repressed in these parasites, and recent RNA interference (RNAi) experiments have shown that even partial depletion of certain individual glycolytic enzymes can lead to the death of cultured parasites. One such glycolytic enzyme, phosphofructokinase (PFK), catalyzes the formation of fructose-1,6-bisphosphate (F1,6BP) and ADP from fructose-6-phosphate (F6P) and ATP, and in many metabolic circumstances makes an important contribution to the control of flux through the glycolytic pathway. As a specific glycolytic target, PFK is particularly attractive as it catalyzes the first irreversible step in glycolysis, and structural and kinetic studies have shown very substantial and essential differences from corresponding host enzymes, allowing for the discovery of parasite-selective inhibitors. Confirmed qHTS active compounds were tested against T cruzi PFK. A luminescent biochemical assay was performed that used luciferase-based nucleotide detection (ADP-Glo, Promega) to examine the effect of identified actives against another trypanosomal isoform of PFK, namely Trypansoma cruzi, for target specificity. The assay is identical in concept to the T. brucei PFK qHTS assay, but instead uses the T. cruzi isoform of PFK (expressed and purified by U. of Edinburgh). NIH Molecular Libraries Probe Production Network [MLPCN] NIH Chemical Genomics Center [NCGC] Grant: 1 R03 MH092153-01 PI Name: Malcolm Walkinshaw, University of Edinburgh
Substrate buffer was dispensed into white, solid 1536-well plates at 3 uL/well in 0.1M triethanolamine (TEA) buffer, pH 8.0, containing final concentrations of 5 mM MgCl2, 0.01% Tween20, 0.6mM fructose-6-phosphate (F6P) and 0.1mM ATP. Then, 23nl of compounds or DMSO were delivered to each well using a pin tool. One uL of T. cruzi PFK (0.1M TEA, 0.01% Tween20, 0.1% bovine serum albumin (BSA) and […] PFK, final concentrations) was then dispensed, and plates were incubated at room temperature for 45 min. The luminescent detection reagent, ADP-Glo (Promega), was then added in two steps: the first reagent, ADP-Glo (which converts remaining uncatalyzed ATP), was added at 2.5uL/well and incubated for ten minutes at room temperature, and the second component, Kinase Detection reagent (which converts ADP to ATP as a substrate for luciferase-based luminescence), was added immediately after at 5uL/well, followed by one final ten minute room temperature incubation. The plates were measured on a ViewLux plate reader for luminescent signal using a clear filter with a one second exposure. The %Activity was determined from the corrected luminescence values. 1x (1.25nM) and 0x PFK enzyme controls (untreated) were included to normalize %Activity of identified inhibitors; 0x enzyme values corresponded to 100%Activity (full inhibition), while 1x PFK enzyme values were used to normalize 0% Activity (no inhibition).
(In general: A counterscreen serves to expose hits that act by an unwanted route or on another target.)
As to `Cc1cc(NS(=O)(=O)c2ccc(NC(=O)Cc3ccc(Cl)c(F)c3)cc2)no1`, the Potency was 0.651 µM (active). To `Cc1cc(N(C)S(=O)(=O)c2ccc(NC(=O)Cc3ccc(Cl)c(Cl)c3)cc2)no1` belongs 2.06 µM (active); to `Cc1cc(NS(=O)(=O)c2ccc(NC(=O)Cc3ccc(C)c(F)c3)cc2)no1`, 4.61 µM (active). For the compound `O=C(Cc1ccc(Cl)c(Cl)c1)Nc1ccc(S(=O)(=O)Nc2cccc(O)c2)cc1`, the Potency is 1.63 µM (active).

On to `Cc1cc(NS(=O)(=O)c2cccc(NC(=O)Cc3ccc(Cl)c(Cl)c3)c2)no1`, for which the Potency is 16.3 µM (active). On to `Cc1cc(NC(=O)c2csc(NC(=O)Cc3ccc(Cl)c(Cl)c3)n2)no1`, for which the Potency result was “inactive”.

As for `O=C(Cc1ccc(Cl)c(Cl)c1)Nc1ccc(S(=O)(=O)Nc2cccc(C(=O)O)c2)cc1`, the Potency was 0.58 µM (active). To `O=C(Cc1ccc(Cl)c(Cl)c1)Nc1ccc(S(=O)(=O)O)cc1` belongs 0.461 µM (active). To `CCOC(=O)c1cccc(NS(=O)(=O)c2ccc(NC(=O)Cc3ccc(Cl)c(Cl)c3)cc2)c1` belongs “inactive”; to `Cc1cc(NS(=O)(=O)CCNC(=O)Cc2ccc(Cl)c(Cl)c2)no1`, 16.3 µM (active); to `Cc1cc(N[S+](=O)([O-])c2ccc(NC(=O)Cc3ccc(Cl)nc3)cc2)no1`, 20.6 µM (active). For the compound `O=C(Cc1ccc(Cl)c(Cl)c1)Nc1ccc(S(=O)(=O)Nc2ccc(C(=O)O)cc2)cc1`, the Potency is 0.291 µM (active). In the case of `O=C(Cc1ccc(Cl)c(Cl)c1)Nc1ccc(S(=O)(=O)Nc2ccn[nH]2)cc1`, the Potency was 0.73 µM (active).

`Cc1cc(NS(=O)(=O)c2ccc(C(=O)NCc3ccc(Cl)c(Cl)c3)cc2)no1`: the Potency is 2.91 µM (active). On to `Cc1cc(N[S+](=O)([O-])c2ccc3cc(NC(=O)Cc4ccc(Cl)c(Cl)c4)ccc3c2)no1`, for which the Potency is 4.61 µM (active). As for `Cc1cc(NS(=O)(=O)c2ccc(NS(=O)(=O)Cc3ccc(Cl)c(Cl)c3)cc2)no1`, the Potency result was “inactive”. To `Cc1cc(NS(=O)(=O)c2ccc(N(C)C(=O)Cc3ccc(Cl)c(Cl)c3)cc2)no1` belongs 1.3 µM (active). For the compound `Cc1cc(NS(=O)(=O)c2ccc(NC(=O)Cc3ccc(Cl)cc3)cc2)no1`, the Potency was 1.46 µM (active). With `Cc1cc(NS(=O)(=O)c2ccc(NC(=O)Cc3ccc(C)c(C)c3)cc2)no1`, the Potency was 6.51 µM (active). For the compound `Cc1cc(NS(=O)(=O)c2ccc(NC(=O)Cc3ccc(Cl)c(Cl)c3)cc2)n(C)n1`, the Potency was 1.16 µM (active). For the compound `O=C(Cc1ccc(Cl)c(Cl)c1)Nc1ccc(S(=O)(=O)Nc2ccon2)cc1`, the Potency was 0.13 µM (active). As for `Cc1cc(NC(=O)c2ccc(NC(=O)Cc3ccc(Cl)c(Cl)c3)cc2)no1`, the Potency result is “inactive”. To `Cc1cc(NS(=O)(=O)c2ccc(NC(=O)Cc3ccc4ccccc4c3)cc2)no1` belongs 1.83 µM (active); to `Cc1cc(NS(=O)(=O)c2ccc(NC(=O)Cc3ccc(Cl)c(C(F)(F)F)c3)cc2)no1`, 0.919 µM (active). Then `Cc1cc(NS(=O)(=O)c2ccc(NC(=O)Cc3ccc(Cl)cc3Cl)cc2)no1`, with 14.6 µM (active). Then `Cc1cc(NS(=O)(=O)c2ccc(NC(=O)CCc3ccc(Cl)c(Cl)c3)cc2)no1`, with 6.51 µM (active). With `COc1ccc(CC(=O)Nc2ccc(S(=O)(=O)Nc3cc(C)on3)cc2)cc1OC`, the Potency entry is “inactive”. `Cc1cc(NS(=O)(=O)Cc2ccc(NC(=O)Cc3ccc(Cl)c(Cl)c3)cc2)no1`: the Potency was 3.26 µM (active). Then `O=C(Cc1ccc(Cl)c(Cl)c1)Nc1ccc(S(=O)(=O)Nc2ccccc2)cc1`, with 16.3 µM (active); and `Cc1cc(NS(=O)(=O)c2ccc(NC(=O)Cc3cccc(Cl)c3)cc2)no1`, with 2.59 µM (active).

`CN(C)c1cccc(NS(=O)(=O)c2ccc(NC(=O)Cc3ccc(Cl)c(Cl)c3)cc2)c1`: the Potency is 11.6 µM (active). To `O=C(Cc1ccc(Cl)c(Cl)c1)Nc1ccc(S(=O)(=O)Nc2cncnc2)cc1` belongs 0.73 µM (active).

Regarding `Cc1cc(NS(=O)(=O)c2ccc(NCCc3ccc(Cl)c(Cl)c3)cc2)no1`, the Potency is 16.3 µM (active). Turning to `Cc1cc(NS(=O)(=O)c2ccc(NC(=O)Cc3ccc(Cl)c(Cl)c3)cc2)no1`, the Potency is 0.231 µM (active).

Take `Cc1cc(NS(=O)(=O)c2ccc(NC(=O)Cc3ccc(Cl)c(Cl)c3)cc2)on1`: the Potency is 0.231 µM (active).
